A selection: hits, their analogues and other compounds. The true share with any hit is near 7.4%.
KinaseGlo FLuc: Counterscreen for Luciferase (Kinase-Glo TM) Inhibition; Kinase-Glo luciferase, ATP luminescence, 8 min; AID 1379, 2008; Luciferin 4-monooxygenase (Photuris pensylvanica), Q27757; 200,000 compounds, 0.28% hits; Potency, µM (top dose mostly 38.3 µM), without a hit: at the top dose activity change, negative = inhibition, usual class: inhibitors; also: % is scaled to controls: 0 for no effect and ±100 for the full control effect; nearly all actives have a fitted effect of over 60% in size
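Substrate mix (final 50 mM imidazole pH 7.2, 50 mM KCl, 7 mM MgCl2, 10 uM ATP, 0.01% Tween 20, 0.05% BSA) plus pin-tool compound, then Kinase-Glo detection mix; 8 min ambient, luminescence read.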
FLuc modulator: qHTS profiling assay for firefly luciferase inhibitor/activator using purifed enzyme and Km concentrations of substrates (counterscreen for miR-21 project). 360,000 compounds, 6.9% hits. purified FLuc, Km substrates, luminescence inhibition. Potency, µM (titrated, usually from 57.5 µM), for inactives: top-dose activity change, negative = inhibition, usual class: inhibitors;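 also: plate controls were vehicle for no effect and reference inhibitor for full effect; nearly all actives have a fitted effect of over 55% in size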
Target sequence (P08659 whole entry, looked up): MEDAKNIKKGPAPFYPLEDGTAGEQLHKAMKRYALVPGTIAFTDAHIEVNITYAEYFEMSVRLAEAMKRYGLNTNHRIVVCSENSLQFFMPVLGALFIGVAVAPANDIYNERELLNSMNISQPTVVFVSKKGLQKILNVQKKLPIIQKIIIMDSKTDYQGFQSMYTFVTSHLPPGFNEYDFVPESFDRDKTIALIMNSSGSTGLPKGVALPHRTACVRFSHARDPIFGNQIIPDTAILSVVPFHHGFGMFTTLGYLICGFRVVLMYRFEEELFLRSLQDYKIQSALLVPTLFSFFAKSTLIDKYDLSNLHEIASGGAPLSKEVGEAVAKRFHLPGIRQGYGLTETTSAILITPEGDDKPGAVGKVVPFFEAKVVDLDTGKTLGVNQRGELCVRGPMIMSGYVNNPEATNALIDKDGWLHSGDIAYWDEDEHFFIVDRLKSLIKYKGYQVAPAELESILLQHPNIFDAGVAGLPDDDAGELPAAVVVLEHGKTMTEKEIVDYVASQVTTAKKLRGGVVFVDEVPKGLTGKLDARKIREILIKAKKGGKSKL
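Purified P. pyralis luciferase, 10 nM final, with Km-level 10 uM D-luciferin and 10 uM ATP in 50 mM Tris acetate pH 7.5, 10 mM Mg acetate, 0.01% Tween-20, 0.05% BSA; 6-point qHTS titration about 60 µM downward; luminescence read.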
NPC1 promoter act: qHTS Assay for NPC1 Promoter Activators; Huh7 NPC1 promoter luciferase reporter, 24 h; Potency, µM (doses to about 9.22 µM), for the others: at the highest dose activation, hits mostly activators; 320,000 compounds, 2.4% hits; also: % of control where 0% means no effect; nearly all actives have a fitted effect of over 60% in size
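Luminescence read-out of NPC1 promoter-driven luciferase in stably transfected Huh7 cells; compounds delivered in DMSO and left 24 h at 37C, 5% CO2, qHTS titration format.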
SMN2 splice up: qHTS Assay for Enhancers of SMN2 Splice Variant Expression. HEK293 SMN2-luciferase splicing reporter, luminescence, 30-36 h. Potency, µM (top dose mostly 46.1 µM), without a hit: top-dose activity change, positive = activation, usual class: activators. 210,000 compounds, 2.8% hits. AID 1458, 2008; also: % of control where 0% means no effect; nearly all actives have a fitted effect of over 55% in size
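HEK293 cells carry an SMN2 […]–luciferase reporter in which exon 7 inclusion puts luciferase in frame. Cells were plated 10-12 h before compound addition, then incubated 30-36 h at 37C. ONE-Glo luminescence was read; sodium butyrate at 4.5 mM final served as control.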
ELG1 genotoxic: qHTS screen for small molecules that induce genotoxicity in human embryonic kidney (HEK293T) cells expressing luciferase-tagged ELG1; HEK293T ELG1-luciferase reporter, luminescence, 16 h; Potency, µM (titrated, usually from 46 µM), inactives show at the highest dose activity change, positive = activation, usual class: activators; 330,000 compounds, 1.3% hits; also: % of control where 0% means no effect; nearly all actives have a fitted effect of over 60% in size
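Reporter readout depends on ELG1 protein level, which increases with genetic stress. After 16 hr compound exposure at 37 °C, luciferase activity was quantified using ONE-Glo.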
Rab9 prom act: qHTS Assay for Rab9 Promoter Activators; 320,000 compounds, 2.8% hits; Huh7 Rab9 promoter-luciferase reporter, luminescence, 24 h; Potency, µM (series often up to 9.22 µM), for inactives: at the highest dose activation, negative = inhibition, actives largely listed as activators; also: % of control where 0% means no effect; nearly all actives have a fitted effect of over 60% in size
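Quantitative HTS format; Huh7 Rab9-luciferase reporter cells (1500/well) receive compound 2 h post-plating, incubate 24 h at 37 °C, then get luciferase reagent for 10 min before luminescence reading.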
Numbers without * were called inactive; [ ] = dose if it differs, or a comment. Calls follow the shape of the dose curve; as a rule, active = well fitted curve in the direction sought with a large enough effect; inconclusive = small, poorly fitted or top-dose-only effect, or another doubt; inactive = no such curve, though single readings can be large; an effect the other way counts as inactive or inconclusive. Potency is read from the fitted curve at half-maximal effect.

Screening COc1ccc(/C=C/C(=O)Oc2cccc(/C=N/NC(=O)Cc3ccc(Br)cc3)c2)cc1 returned FLuc modulator inconclusive, NPC1 promoter act 3.55µM*, ELG1 genotoxic inconclusive and Rab9 prom act 3.16µM*.
CN[C@H](CC(C)C)C(=O)N[C@H]1C(=O)N[C@@H](CC(N)=O)C(=O)N[C@@H]2C(=O)N[C@H]3C(=O)N[C@H](C(=O)N[C@H](C(=O)O)c4cc(O)cc(O)c4-c4cc3ccc4O)[C@H](O)c3ccc(c(Cl)c3)Oc3cc2cc(c3O[C@@H]2O[C@H](CO)[C@@H](O)[C@H](O)[C@@H]2O[C@H]2C[C@](C)(N)[C@H](O)[C@H](C)O2)Oc2ccc(cc2Cl)[C@H]1O was read as NPC1 promoter act 2.8%[46.1 µM] and Rab9 prom act -6.4%[46.1 µM].
`Cc1ccc(-c2csc(SCC(=O)c3c(N)n(C4CC4)c(=O)[nH]c3=O)n2)cc1` gave FLuc modulator -1.0%, NPC1 promoter act -0.7%, ELG1 genotoxic -4.4% and Rab9 prom act 1.5%.
`CCNC(=O)c1ccc(C23CC4CC(CC(C4)C2)C3)o1` gave KinaseGlo FLuc 0.1%, FLuc modulator 13.5µM*, NPC1 promoter act -7.1%, SMN2 splice up -6.5%, ELG1 genotoxic -5.9% and Rab9 prom act -2.5%.
For CCN1CCC(N2CCN(c3ccc(F)cc3)CC2)CC1 the results were FLuc modulator 5.8%, NPC1 promoter act -2.1%, ELG1 genotoxic -2.0% and Rab9 prom act -4.9%.
`Cc1cc(C(=O)COC(=O)C2=NNC(=O)CC2)c(C)n1-c1ccccc1` gave KinaseGlo FLuc 14.2%, FLuc modulator 1.9µM*, NPC1 promoter act -3.6%, SMN2 splice up -4.4%, ELG1 genotoxic 4.4% and Rab9 prom act 4.4%.
For Cc1ccc(OCC(=O)N/N=C2\CCOc3c(C)cccc32)cc1 the results were KinaseGlo FLuc -0.4%, FLuc modulator inconclusive, NPC1 promoter act 6.2%, SMN2 splice up -13.0%, ELG1 genotoxic -2.6% and Rab9 prom act -2.1%.
Cc1cc(C(C)(C)C)c(OCCCN2CCOCC2)c(C(C)(C)C)c1 was read as KinaseGlo FLuc -1.3%[7.66 µM] and SMN2 splice up -9.2%[9.22 µM].
CCOc1ccc(OCc2ccc(C(=O)N3CCCC3)o2)cc1 was read as KinaseGlo FLuc 1.4%, FLuc modulator inconclusive, NPC1 promoter act inconclusive, SMN2 splice up 7.1%, ELG1 genotoxic 6.4% and Rab9 prom act 5.2%.
For O=C(O)[C@H](CCc1ccccc1)N1C(=O)c2ccccc2C1=O the results were KinaseGlo FLuc -3.5%[7.66 µM] and SMN2 splice up 2.6%[9.22 µM].
`CCc1ccc(Nc2nnc(SCC(=O)Nc3sccc3C(N)=O)s2)cc1` gave KinaseGlo FLuc 0.6%, FLuc modulator 2.13µM*, NPC1 promoter act 28.4%, SMN2 splice up inconclusive, ELG1 genotoxic -1.8% and Rab9 prom act 17.6%.
For Cc1cccc(NC(=O)c2cc(-c3cc(C)c(C)cc3O)n[nH]2)c1 the results were FLuc modulator inconclusive, NPC1 promoter act 0.891µM*, ELG1 genotoxic inconclusive and Rab9 prom act 0.562µM*.
Cc1ccc(S/C=C\C(=O)c2ccccc2)cc1 was read as KinaseGlo FLuc -22.2%, FLuc modulator 0.135µM*, NPC1 promoter act 10.2%, SMN2 splice up -3.3%, ELG1 genotoxic 18.4µM* and Rab9 prom act 11.3%.
Screening CCC(C)c1ccc(OCc2ccc(C(=O)O)o2)cc1 (stereo not given) returned FLuc modulator 3.01µM*, NPC1 promoter act inconclusive, ELG1 genotoxic 0.411µM* and Rab9 prom act inconclusive.
Screening COCCNC(=O)[C@H](C)/C=C(\c1cccnc1)C(NC(=O)OCc1ccccc1)c1ccc(C(=O)OC)cc1 (stereo not given in full) returned KinaseGlo FLuc -0.5% and SMN2 splice up -4.5%.
For COc1ccc(CC(=O)Nc2ccc(-c3cn4ccc(C)cc4n3)cc2)cc1 the results were KinaseGlo FLuc -5.0%, FLuc modulator inconclusive, NPC1 promoter act inconclusive, SMN2 splice up -5.1%, ELG1 genotoxic 20.6µM* and Rab9 prom act inconclusive.
For CCN(CC)CCNC(=O)C1CCN(c2nn3cc(-c4ccc(F)cc4)nc3s2)CC1 the results were FLuc modulator 21.3µM*.
CCCc1cc(C(=O)NCCc2ccccc2)no1 was read as KinaseGlo FLuc -7.7%, FLuc modulator 21.3µM*, NPC1 promoter act 2.24µM*, SMN2 splice up 12.6µM*, ELG1 genotoxic 10.3µM* and Rab9 prom act 2.24µM*.
`COc1cccc(NC(=O)C2CCN(c3nc4ccccc4nc3C(F)(F)F)CC2)c1` gave FLuc modulator -0.9%.
Screening CCOc1cccc(Nc2nn(-c3ccc(OC(F)(F)F)cc3)nc2C(C)=O)c1 returned FLuc modulator 6.5% and SMN2 splice up 7.6%.
Screening COc1ccc(CCn2nc(C)c([N+](=O)[O-])c2C)cc1 returned FLuc modulator 12µM*, NPC1 promoter act 3.16µM*, ELG1 genotoxic 16.4µM* and Rab9 prom act 3.16µM*.
`CC(=O)c1ccc(NC(=O)c2c3c(nc4ccccc24)C(=O)N(C2CCCCC2)C3)cc1` gave FLuc modulator -5.5%.
For Cc1cccc(/C=C/C(=O)c2ccc(NC3=NCCCS3)cc2)c1 the results were KinaseGlo FLuc 0.3%, FLuc modulator 13.5µM*, NPC1 promoter act 8.1%, SMN2 splice up -19.7%, ELG1 genotoxic inconclusive and Rab9 prom act 18.2%.
For Cc1ccc(NC(=O)C2=NNC(=O)CC2)cc1F the results were FLuc modulator inconclusive, NPC1 promoter act inconclusive, ELG1 genotoxic 8.3% and Rab9 prom act inconclusive.
CCOc1ccccc1CNC(=O)c1ccc(Cn2c(=O)c3cccn3c3cccnc32)cc1 was read as FLuc modulator -9.2%.
For CC1(C)OC(=O)C(=NNc2ccc(Br)cc2)C(=O)O1 the results were KinaseGlo FLuc 4.6%, FLuc modulator 19µM*, NPC1 promoter act -2.5%, SMN2 splice up -28.6%, ELG1 genotoxic 2.2% and Rab9 prom act -4.3%.
For COc1ccccc1OCC(=O)Nc1ccc2c(c1)C(=O)N(CC1CCCO1)C2=O (stereo not given) the results were KinaseGlo FLuc 2.1%, FLuc modulator -4.6%, NPC1 promoter act -1.0%, SMN2 splice up 0.4%, ELG1 genotoxic -5.3% and Rab9 prom act -4.2%.
Cc1nc(NC(=O)c2ccccc2)sc1-c1csc(Nc2ccc(Cl)cc2)n1 was read as KinaseGlo FLuc 0.4%, FLuc modulator 8.49µM*, NPC1 promoter act -4.9%, SMN2 splice up -29.3%, ELG1 genotoxic 0.5% and Rab9 prom act -6.4%.
Screening O=[N+]([O-])c1cccc(-c2nc(-c3ccccc3)no2)c1 returned KinaseGlo FLuc -10.7%, FLuc modulator 1.35µM*, NPC1 promoter act 6.31µM*, ELG1 genotoxic inconclusive and Rab9 prom act 3.98µM*.
Screening COc1ccc(C(CC(=O)c2ccccc2)S(=O)(=O)c2ccc(C)cc2)cc1 (stereo not given) returned KinaseGlo FLuc -19.9%, FLuc modulator 0.757µM*, NPC1 promoter act 2.24µM*, SMN2 splice up inconclusive, ELG1 genotoxic inconclusive and Rab9 prom act 3.98µM*.
Cc1cc(C(=O)Nc2ccccc2C(=O)O)c(C)o1 was read as FLuc modulator 23.9µM*, NPC1 promoter act -1.8%, ELG1 genotoxic 2.7% and Rab9 prom act 1.2%.

Assay outcomes deposited in PubChem BioAssay by National Center for Advancing Translational Sciences (NCATS).
